Compounds without any hit were thinned out: in the full panel of roughly 79,000, 15% have a hit. Calls of active or inactive are those of the source. No stated cut-off is given here; in the data, active means growth inhibition above about 70%; inactive means the rest.
Assay: NCI Yeast Anticancer Drug Screen. Data for the mlh1 rad18 strain (AID 175)
Conditions: S. cerevisiae mlh1 rad18 strain growth inhibition; at 50.0 µM; hits give high values
Outline: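 Cells of a genetically altered yeast strain, deficient in DNA damage repair, were treated with compound. Their growth was then compared with that of vehicle-treated cultures to give inhibition.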

Question: Which growth inhibition does the source give for `O=C(Nc1ccc2c(c1)OCO2)O/N=C\c1ccccn1` here?
Answer: 42.1% (inactive)

Question: With `COc1ccc(C(O)/C(=C/n2ccnc2)c2ccccc2)cc1OC` (configuration not stated) as the molecule, how does the growth inhibition read?
Answer: -25.2% (inactive)

Question: Which growth inhibition does the source give for `CC(C)N(CCn1c2c3ccccc3ccc2c2oc(=O)c3ccccc3c21)C(C)C` here?
Answer: -8% (inactive)

Question: Which growth inhibition does the source give for `CCOC(=O)c1cnc2n(c1=O)[C@H]1CCCC[C@@H]1N2` here?
Answer: 5.65% (inactive)

Question: Which growth inhibition does the source give for `O=[N+]([O-])c1ccc(COP(=O)(OCc2ccc([N+](=O)[O-])cc2)OCc2ccc([N+](=O)[O-])cc2)cc1` here?
Answer: 4.75% (inactive)

Question: With `NNc1ncnc2c1ncn2Cc1ccccc1` as the molecule, how does the growth inhibition read?
Answer: -14.4% (inactive)

Question: Which growth inhibition does the source give for `CC(=O)CC(C)(C)NNS(=O)(=O)c1ccc(C)cc1` here?
Answer: -13.6% (inactive)

Question: With `CCCCCCn1cnc2c(=S)nc[nH]c21` as the molecule, how does the growth inhibition read?
Answer: 12.8% (inactive)

Question: Which growth inhibition does the source give for `C/C(CCc1ccccc1)=N/Nc1ccc([N+](=O)[O-])cc1[N+](=O)[O-]` here?
Answer: -4.55% (inactive)

Question: Which growth inhibition does the source give for `O=C(C#Cc1ccccc1)[O][Sn]([c]1ccccc1)([c]1ccccc1)[c]1ccccc1` here?
Answer: 99.2% (active)

Question: For `COc1ccc(CCCc2cc3c(cc2OC)OCO3)cc1`, which growth inhibition is on record?
Answer: 12.2% (inactive)

Question: Which growth inhibition does the source give for `O=C(O)c1ccc(Cl)c(C(=O)O)c1` here?
Answer: 11.8% (inactive)

Question: For `CCC1([N+](=O)[O-])CC2C=CC1C2` (configuration not stated), which growth inhibition is on record?
Answer: -13.2% (inactive)

Question: For `O=C1CSC(/C(=C\c2ccc(Cl)cc2)c2nc3ccccc3[nH]2)=N1`, which growth inhibition is on record?
Answer: 4.3% (inactive)

Question: Which growth inhibition does the source give for `CC1CCOC(c2ccccc2Cl)O1` (configuration not stated) here?
Answer: 5% (inactive)

Question: With `CN1C(=O)C(=O)OC1=C(c1ccccc1)c1ccccc1` as the molecule, how does the growth inhibition read?
Answer: -18.2% (inactive)

Question: Which growth inhibition does the source give for `c1cc2c3c(cccc3c1)N=S=N2` here?
Answer: 12.2% (inactive)

From PubChem BioAssay (NCI)
